# According to PubChem BioAssay (NCATS):
# Unmarked numbers belong to inactive results. Results filed as inconclusive are left out. Entries that show only a call come without a potency. The source made the active and inactive calls. The call rests on the fitted dose curve; in most records, active means well fitted curve in the direction sought with a large enough effect; inconclusive means small, poorly fitted or top-dose-only effect, or another doubt; inactive means no such curve, though single readings can be large; an effect the other way counts as inactive or inconclusive.
# How the values were obtained:
# [1] = Vero cells viability qHTS for Zika virus inhibitors (AID 1347167)
# In short: (§1)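 Cells seeded at 2.5 x 10^5 cells/mL in DMEM with 4% FBS and attached overnight at 37 degrees C, then exposed to compound for 24 to 48 hours. Viability read as ATP content by CellTiter Glo luminescence.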
# [2] = HepG2 cells viability qHTS for Zika virus inhibitors (AID 1347168)
# In short: as §1
# [3] = Tertiary RLuc qRT-PCR qHTS assay for Zika virus inhibitors (AID 1347169); further: nearly all actives have a fitted effect of over 55% in size; further: potency means the concentration at half of the fitted maximal effect; on activity change, negative = inhibition: top concentration of the series differs between compounds
# In short: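 Vero cells (1,000/well) infected with recombinant ZIKV-RLuc (Cambodian) at MOI 1-2 after compound addition, 48-72 hrs at 37 degrees C. Live-cell Renilla luciferase substrate added; luminescence read after 1-1.5 hrs.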
# [4] = qHTS to identify inhibitors of the type 1 interferon - major histocompatibility complex class I in skeletal muscle: primary screen against the NCATS Pharmaceutical Collection (AID 1347407);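 further: luminescence of HiBiT knocked into endogenous HLA-B as interferon-induced MHC class I level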; further: potency means the concentration at half of the fitted maximal effect
# In short: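 Immortalized human myoblasts (C25cl48) with HiBiT knocked into endogenous HLA-B*08:01 were stimulated with 4.0 ng/ml IFN-beta and treated with compounds ([…] top 46 uM) for 24 hrs at 37 C. HiBiT lytic luminescence read.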
# [5] = biological target: Protein phosphatase 1D (Homo sapiens) (UniProt O15297); assay: RapidFire Mass Spectrometry qHTS Assay for Modulators of WT P53-Induced Phosphatase 1 (WIP1) (AID 1347424);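 further: amount of dephosphorylated VEPPL-S-QETFS peptide product formed by WIP1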; further: potency means the concentration at half of the fitted maximal effect; on activity change, negative = inhibition: series mostly up to about 63 µM
# In short: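 10 nM WIP1 preincubated with compounds 1 hr at room temperature in pH 7.5 Tris buffer with 30 mM MgCl2, 1 mM TCEP; 2 uM VEPPL-pS-QETFS phosphopeptide for 5 min, formic acid quench; dephosphorylated product quantified by RapidFire MS against labelled standard.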
# [6] = biological target: Calcium and integrin-binding protein 1 (Homo sapiens) (UniProt Q99828); assay: Primary qHTS for Identification of Calcium Integrin Binding Protein 1 (CIB1) Competitor (AID 1508620);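 further: GST tagged CIB1 binding a fluorescein labelled alphaIIb integrin peptide tracer; top concentration of the series differs between compounds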
# In short: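 Fluorescence polarization competition: GST-tagged CIB1 (1 uM final) preincubated with compound 15 min at room temperature, then FITC-labelled alphaIIb peptide (100 nM final) added. After 15 min at room temperature, polarization read at Ex 480/Em 540.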
# [7] = Confirmatory screen NINDS Rhodamine qHTS for Zika virus inhibitors (AID 1347161); further: potency means the concentration at half of the fitted maximal effect; nearly all actives have a fitted effect of over 60% in size
# In short: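 Each compound, titrated, sat 15 min with 25 nM linked protease before 1.5 microM Rhodamine110 substrate went in. Fluorescence gain over the next 15 min, in pH 8.0 Tris with Tween 20, gave Hill-fitted curves.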
# [8] = tested on: Zika virus NS2B-NS3 protease (linked); assay: 384 well plate NINDS AMC confirmatory qHTS for Zika virus inhibitors (AID 1347163); further: potency means the concentration at half of the fitted maximal effect; nearly all actives have a fitted effect of over 50% in size
# In short: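 Linked NS2B-NS3 protease (final 5 nM, 30 nM or 60 nM) was preincubated with compounds (final up to 1 mM) for ~15 minutes. Ac-VKTGKR-AMC substrate (final 30 microM) then reacted for 25 minutes at room temperature in the dark. Fluorescence (ex 355/em 460 nm) was normalized to no-enzyme and no-inhibitor controls.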
# [9] = Primary qHTS for inhibitors of La Crosse Virus (LACV) - induced cell death in SH-SY5Y cells (AID 1508616);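 further: top concentration of the series differs between compounds; higher means more rescue of cells from virus-induced death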
# In short: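 SH-SY5Y cells (6000/well) plated 24 h, then given compounds by pin transfer and LACV at 0.01 MOI for 6 days at 37C. Viability measured by ATPLite luminescence, normalized to infected DMSO and uninfected DMSO.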
# [10] = tested on: Zika virus NS2B-NS3 protease (linked construct); assay: Primary screen NINDS Rhodamine qHTS for Zika virus inhibitors (AID 1347160); further: nearly all actives have a fitted effect of over 55% in size
# In short: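 Percent inhibition, normalized to uninhibited and enzyme-free controls, is fitted to a 4-parameter Hill equation. Fluorescence change comes from a 15-min cleavage of 1.5 microM bis-peptide Rhodamine110 substrate by 25 nM linked NS2B-NS3 at room temperature.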
# [11] = biological target: Protein phosphatase 1D (Homo sapiens) (UniProt O15297); assay: Rhodamine-PBP qHTS Assay for Modulators of WT P53-Induced Phosphatase 1 (WIP1) (AID 1347425)
# In short: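 Steps: enzyme with Rh-PBP sensor and compounds, room-temperature incubation of 1 hr, baseline read, addition of VEPPL-pS-QETFS (10 uM final), kinetic fluorescence reads at 525/598 nm. Activity equals final minus baseline signal.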
# [12] = biological target: Lysine-specific demethylase 5B (Homo sapiens) (UniProt Q9UGL1); assay: Optimization screen for KDM5B Histone Demethylases FDH coupled qHTS against the LOPAC library (AID 1347166)
# In short: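 KDM5BDeltaAP (200nM final) preincubated 10 min with compound, then 12.5uM H3K4Me3, 25uM a-ketoglutarate, ascorbate, Fe(II), NAD+ and FDH added; 50mM HEPES pH 7.5, 0.01% Tween-20. NADH fluorescence (340/450 nm) change over 30 min, room temperature.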
# [13] = qHTS to identify inhibitors of the type 1 interferon - major histocompatibility complex class I in skeletal muscle: primary screen against the NCATS LOPAC collection (AID 1347405);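 further: lytic HiBiT luminescence reporting HLA-B protein level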
# In short: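 CRISPR-engineered immortalized human myoblasts (C25cl48) with HiBiT fused to endogenous HLA-B*08:01, stimulated with 4 ng/ml IFN-beta. LOPAC compounds tested as a 7-point 1:4.3 titration (top 46 uM final), 24 h at 37 C; lytic HiBiT luminescence read.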
# [14] = qHTS for inhibitors of adenylyl cyclases using a fission yeast platform: a pilot screen against the NCATS LOPAC library (AID 1347410)
# In short: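 S. pombe CHP2027 (AC9-GNAS-PDE4D2) carrying PKA-repressed fbp1-GFP, incubated 18 h at 30C in EMM with LOPAC compounds at up to 57 uM. GFP gain-of-signal read by laser scanning cytometry; DMSO negative control.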
# [15] = Validation qHTS assay for inhibitors of Activation Induced Cytidine Deaminase (AID): UDG Counterscreen signal (AID 1347427)
# In short: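 Counterscreen read of UDG activity (2 U/mL, 4/3x) in the FRET deamination format with AID (1 uM, 4/3x), DJC20/DJC23 substrates (250 nM, 4x), 4 h at room temperature. NaOH stop, fluorescence at 560 ex/665 em.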
# [16] = biological target: Single-stranded DNA cytosine deaminase (Homo sapiens) (UniProt Q9GZX7); assay: Validation qHTS assay for inhibitors of Activation Induced Cytidine Deaminase (AID): AID signal (AID 1347429)
# In short: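 FRET deamination assay: 1 uM AID (4/3x stock) with UDG, compound up to 114 uM, then 250 nM DJC20/DJC23 substrate (4x stock) for 4 hr at room temperature. NaOH added, 30 min; fluorescence read 540/590 nm.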
# [17] = biological target: Calcium and integrin-binding protein 1 (Homo sapiens) (UniProt Q99828); assay: Validation qHTS for Identification of Calcium Integrin Binding protein 1 (CIB1) Competitor (AID 1508618)
# In short: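 In this qHTS validation, the LOPAC set (up to 114 uM) was tested for blocking CIB1 binding to a fluorescein-tagged alphaIIb peptide, with FP detection at 480/540 nm.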
# [18] = tested on: Zika virus NS2B-NS3 protease (linked construct); assay: 384 well plate NINDS Rhodamine confirmatory qHTS for Zika virus inhibitors (AID 1347164); conditions: rhodamine-110 peptide substrate fluorescence;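 further: fluorescence from protease cleavage of Ac-LKRR-rhodamine 110 substrate; potency means the concentration at half of the fitted maximal effect; nearly all actives have a fitted effect of over 65% in size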
# In short: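 Linked NS2B-NS3 protease (final 5, 30 or 60 nM) preincubated ~15 minutes with compounds, then 10 microM Ac-LKRR-Rhodamine 110 added. Fluorescence (485/538 nm) read after 25 minutes at room temperature, normalized to no-enzyme and no-inhibitor controls.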
# [19] = qHTS to identify inhibitors of the type 1 interferon - major histocompatibility complex class I in skeletal muscle: primary screen against the NCATS Mechanism Interrogation Plate v5.0 (MIPE) Libary (AID 1347411); further: nearly all actives have a fitted effect of over 65% in size
# In short: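 Immortalized human myoblasts (C25cl48) with HiBit knocked into endogenous HLA-B*08:01 were stimulated with 4 ng/ml IFN-beta and given compounds in 11-point 1:3 titration from 46 uM. After 24 h at 37 C, lytic HiBiT luminescence was read.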
# Chain of Calcium and integrin-binding protein 1 (Homo sapiens) (Q99828 whole entry, looked up): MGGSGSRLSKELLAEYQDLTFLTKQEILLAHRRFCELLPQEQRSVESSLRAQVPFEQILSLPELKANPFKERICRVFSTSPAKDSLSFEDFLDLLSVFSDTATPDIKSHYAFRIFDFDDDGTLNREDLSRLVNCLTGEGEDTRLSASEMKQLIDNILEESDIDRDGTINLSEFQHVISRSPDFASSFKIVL
# Chain of Protein phosphatase 1D (Homo sapiens) (O15297 whole entry, looked up): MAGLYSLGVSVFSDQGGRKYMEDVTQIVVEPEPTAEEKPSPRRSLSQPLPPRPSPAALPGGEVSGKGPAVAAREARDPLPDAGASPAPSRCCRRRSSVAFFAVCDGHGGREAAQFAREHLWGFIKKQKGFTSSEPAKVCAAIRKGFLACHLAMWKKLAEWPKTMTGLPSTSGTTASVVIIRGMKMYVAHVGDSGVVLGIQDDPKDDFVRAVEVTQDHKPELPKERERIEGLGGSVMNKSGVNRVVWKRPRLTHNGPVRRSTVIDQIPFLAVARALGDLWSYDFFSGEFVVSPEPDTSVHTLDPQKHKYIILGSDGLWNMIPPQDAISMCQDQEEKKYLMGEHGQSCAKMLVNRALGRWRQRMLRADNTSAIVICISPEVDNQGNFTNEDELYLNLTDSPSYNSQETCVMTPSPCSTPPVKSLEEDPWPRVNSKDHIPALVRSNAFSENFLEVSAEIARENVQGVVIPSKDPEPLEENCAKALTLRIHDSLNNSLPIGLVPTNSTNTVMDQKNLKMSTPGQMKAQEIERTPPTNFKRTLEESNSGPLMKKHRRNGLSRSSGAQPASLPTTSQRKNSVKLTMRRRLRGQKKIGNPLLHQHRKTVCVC
# Chain of Lysine-specific demethylase 5B (Homo sapiens) (Q9UGL1 whole entry, looked up): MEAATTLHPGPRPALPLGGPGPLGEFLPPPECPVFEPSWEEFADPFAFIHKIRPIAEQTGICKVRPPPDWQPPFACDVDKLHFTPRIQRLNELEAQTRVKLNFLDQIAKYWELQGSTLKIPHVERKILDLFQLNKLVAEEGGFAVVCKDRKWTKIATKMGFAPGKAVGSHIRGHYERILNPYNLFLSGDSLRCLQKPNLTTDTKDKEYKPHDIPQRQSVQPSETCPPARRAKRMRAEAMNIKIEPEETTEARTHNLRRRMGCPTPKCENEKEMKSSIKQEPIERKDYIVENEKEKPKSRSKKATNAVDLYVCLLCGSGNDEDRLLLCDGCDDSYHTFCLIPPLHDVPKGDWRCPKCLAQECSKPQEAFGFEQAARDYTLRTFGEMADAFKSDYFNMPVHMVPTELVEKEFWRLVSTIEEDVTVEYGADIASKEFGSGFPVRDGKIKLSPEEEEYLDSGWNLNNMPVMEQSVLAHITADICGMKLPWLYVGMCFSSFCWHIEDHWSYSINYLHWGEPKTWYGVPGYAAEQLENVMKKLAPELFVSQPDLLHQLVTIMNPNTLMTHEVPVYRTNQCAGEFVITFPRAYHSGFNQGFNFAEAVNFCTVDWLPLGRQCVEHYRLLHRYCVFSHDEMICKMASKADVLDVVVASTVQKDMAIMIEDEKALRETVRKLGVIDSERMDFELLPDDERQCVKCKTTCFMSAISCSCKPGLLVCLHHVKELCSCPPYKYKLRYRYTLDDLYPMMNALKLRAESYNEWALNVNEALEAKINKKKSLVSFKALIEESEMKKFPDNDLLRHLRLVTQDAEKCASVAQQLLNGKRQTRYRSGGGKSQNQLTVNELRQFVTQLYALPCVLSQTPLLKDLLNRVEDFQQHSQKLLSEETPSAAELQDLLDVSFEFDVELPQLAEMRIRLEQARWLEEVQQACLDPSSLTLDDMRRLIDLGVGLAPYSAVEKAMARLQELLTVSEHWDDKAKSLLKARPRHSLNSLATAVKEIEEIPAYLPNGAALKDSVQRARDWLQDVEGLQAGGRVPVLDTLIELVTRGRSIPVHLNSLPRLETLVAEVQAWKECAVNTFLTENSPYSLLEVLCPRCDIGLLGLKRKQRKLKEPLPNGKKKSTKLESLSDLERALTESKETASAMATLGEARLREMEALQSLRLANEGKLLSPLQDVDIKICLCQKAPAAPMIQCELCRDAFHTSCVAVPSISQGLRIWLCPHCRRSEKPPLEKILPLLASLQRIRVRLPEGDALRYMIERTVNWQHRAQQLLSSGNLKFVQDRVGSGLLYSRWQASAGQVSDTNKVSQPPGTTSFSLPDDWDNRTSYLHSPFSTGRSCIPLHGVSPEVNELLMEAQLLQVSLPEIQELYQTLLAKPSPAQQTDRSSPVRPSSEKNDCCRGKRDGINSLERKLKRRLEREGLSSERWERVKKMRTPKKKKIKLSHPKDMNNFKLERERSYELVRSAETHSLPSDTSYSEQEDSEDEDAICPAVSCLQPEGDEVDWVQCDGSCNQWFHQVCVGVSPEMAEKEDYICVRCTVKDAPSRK
# Chain of Single-stranded DNA cytosine deaminase (Homo sapiens) (Q9GZX7 whole entry, looked up): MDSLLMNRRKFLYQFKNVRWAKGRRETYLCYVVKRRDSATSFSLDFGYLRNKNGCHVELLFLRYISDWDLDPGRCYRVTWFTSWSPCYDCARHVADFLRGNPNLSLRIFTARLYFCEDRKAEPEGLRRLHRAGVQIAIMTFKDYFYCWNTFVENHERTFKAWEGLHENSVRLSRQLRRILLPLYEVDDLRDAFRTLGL
compound,measurement,setting,value
C[C@H]1O[C@@H](O[C@H]2CC[C@@]3(C)[C@H](CC[C@@H]4[C@@H]3C[C@@H](O)[C@]3(C)[C@@H](C5=CC(=O)OC5)CC[C@]43O)C2)C[C@H](O)[C@@H]1O[C@H]1C[C@H](O)[C@H](O[C@H]2C[C@H](O)[C@H](O[C@@H]3O[C@H](CO)[C@@H](O)[C@H](O)[C@H]3O)[C@@H](C)O2)[C@@H](C)O1,outcome,[1],inactive
same,Potency,[2],inactive
same,Potency,[3],0.415 µM (active)
same,Potency,[4],0.528 µM (active)
same,Potency,[5],inactive
same,Potency,[6],inactive
CC(C)=CCOc1ccc(/C=C/C(=O)c2ccc(OCC=C(C)C)cc2OCC(=O)O)cc1,Potency,[7],6.31 µM (active)
same,Potency,[8],39.8 µM (active)
same,"activity change, negative = inhibition",[3],84.9% [at 5.25 µM]
same,Potency,[4],inactive
same,Potency,[5],inactive
same,outcome,[9],inactive
CC[C@]12CCCN3CCc4c(n(c5ccccc45)C(=O)C1)[C@@H]32,outcome,[10],inactive
same,Potency,[4],inactive
same,Potency,[5],inactive
same,outcome,[11],inactive
same,outcome,[9],inactive
same,Potency,[6],inactive
NC(N)=NCc1cccc(I)c1,outcome,[12],inactive
same,outcome,[13],inactive
same,outcome,[14],inactive
same,outcome,[15],inactive
same,outcome,[16],inactive
same,outcome,[9],inactive
same,outcome,[17],inactive
CC(C)(C)NC[C@H](O)COc1nsnc1N1CCOCC1,outcome,[12],inactive
same,outcome,[13],inactive
same,Potency,[4],inactive
same,outcome,[14],inactive
same,Potency,[5],inactive
same,outcome,[15],inactive
same,outcome,[16],inactive
same,outcome,[9],inactive
same,outcome,[17],inactive
same,Potency,[6],inactive
CCc1oc2ccccc2c1C(=O)c1cc(Br)c(O)c(Br)c1,Potency,[7],1.75 µM (active)
same,Potency,[8],79.4 µM (active)
same,Potency,[18],28.2 µM (active)
same,outcome,[1],inactive
same,Potency,[4],inactive
same,Potency,[5],6.31 µM (active)
same,outcome,[9],inactive
O=C(O)C(Cc1cc(I)c(O)c(I)c1)c1ccccc1 (configuration not stated),Potency,[7],50.1 µM (active)
same,Potency,[18],112 µM (active)
same,"activity change, negative = inhibition",[3],-2.94% [at 1.74 µM]
same,Potency,[4],inactive
same,outcome,[11],inactive
same,outcome,[9],inactive
same,Potency,[6],inactive
Nc1nc(Cl)nc2c1ncn2[C@@H]1O[C@H](CO)[C@@H](O)[C@@H]1F,Potency,[4],inactive
same,Potency,[19],inactive
same,Potency,[5],inactive
same,outcome,[11],inactive
same,outcome,[9],inactive
same,Potency,[6],inactive
O=C(CCCN1CC=C(n2c(=O)[nH]c3ccccc32)CC1)c1ccc(F)cc1,outcome,[10],inactive
same,Potency,[4],inactive
same,Potency,[5],inactive
same,outcome,[9],inactive
same,Potency,[6],inactive
CCCCN=C(N)N=C(N)N,Potency,[4],inactive
same,Potency,[5],inactive
same,outcome,[11],inactive
same,outcome,[9],inactive
CN1CCN(CCC(=O)N2c3ccccc3Sc3ccc(C(F)(F)F)cc32)CC1,Potency,[4],inactive
same,Potency,[5],inactive
CC(=O)O[C@H]1C[C@@H]2CC[C@@H]3[C@H](CC[C@@]4(C)[C@H]3C[C@H]([N+]3(C)CCCCC3)[C@@H]4OC(C)=O)[C@@]2(C)C[C@@H]1N1CCCCC1,Potency,[4],inactive
same,Potency,[19],inactive
same,Potency,[5],inactive
same,outcome,[11],inactive
same,outcome,[9],inactive
same,Potency,[6],inactive
